Data as given in PubChem BioAssay AID1554 (Broad Institute, 2009).
In all, about 300,000 compounds went through this assay and about 520 (0.17%) were called active. Rule as the data show it: active = inhibition above about 50%; inconclusive = no clear call, values can overlap the other calls; inactive = below that. The sample as a whole holds a higher share of actives than the screen did.

test: PubChem AID 1554; settings: BJeLR (HRASV12) viability, CellTiter-Glo ATP luminescence, 48 h; active compounds read high; concentration not given here

| Structure (SMILES) | inhibition |
| --- | --- |
| CC(C)(C)c1ccc(/C=C2\SC(=O)N=C2N)cc1 | -2.23% (inactive) |
| COc1ccc(NC(=O)CN(C)C(=O)c2ccc(NC3CC3)c([N+](=O)[O-])c2)cc1 | -1.94% (inactive) |
| Cn1c(Cc2cccs2)nnc1SCC(=O)Nc1ccccc1 | -23.8% (inactive) |
| O=C(CN1C(=O)c2cccnc2Oc2ccc(Cl)cc21)NCCc1ccccc1 | 2.42% (inactive) |
| CC(OC(=O)CN1C(=O)C2CCCCC2C1=O)C(=O)Nc1ncc(Cl)cc1Cl (stereo not drawn) | 6.26% (inactive) |
| CC1(C)CC(=O)C(C=NCCN2CCN(C(=S)Nc3cccc(Cl)c3)CC2)=C(O)C1 | 8.42% (inactive) |
| O=C(c1ccc(OC2CCN(Cc3ccccn3)CC2)cc1)N1CCCCCC1 | -3.12% (inactive) |
| CNS(=O)(=O)c1cccc(C(=O)NC2CCCc3ccccc32)c1 (stereo not drawn) | -3.04% (inactive) |
| CCOC(=O)C1=C(c2ccc(OC)cc2)C(=O)c2ccccc2C1=O | 110% (active) |
| CC(C)CC[n+]1ccn(C2=C([O-])c3ccccc3C(=O)/C2=N\S(=O)(=O)c2ccccc2)c1 | -5.54% (inactive) |
| Cc1cc(C)n(-c2ccc(C(=O)O)cc2[N+](=O)[O-])n1 | 3.87% (inactive) |
| CCOC(=O)c1sc(C)c2c1NC(C)(c1cccc3ccccc13)NC2=O (stereo not drawn) | -6.51% (inactive) |
| O=C(CCC(=O)n1ncc2ccccc21)NCc1ccccc1Cl | 2.75% (inactive) |
| CCOC(=O)/C(=C\c1ccc([N+](=O)[O-])cc1)C(=O)c1cc(C(C)=O)c(Nc2ccccc2)s1 | 58.8% (active) |
| CCCc1cc(=O)[nH]c(SCC(=O)c2c(N)n(CC(C)C)c(=O)n(C)c2=O)n1 | 63.2% (active) |
| Cc1nnc(SCC(=O)N2c3ccccc3C(C)(c3ccc(Cl)cc3)CC2(C)C)s1 (stereo not drawn) | 13.1% (inactive) |
| COCCNS(=O)(=O)c1cc(Br)ccc1OC | -2.67% (inactive) |
| CC(=O)c1ccc(N2Cc3ccccc3C2)cc1 | -5.06% (inactive) |
| O=C(Oc1ccc(Br)cc1)c1cccnc1 | -11.9% (inactive) |
| CCOC(=O)c1c(N)sc2c1CCCC2=O | 7.59% (inactive) |

| Structure (SMILES) | inhibition |
| --- | --- |
| CC(NC(=O)CC1SC(N)=NC1=O)c1ccccc1 (stereo not drawn) | 4.16% (inactive) |
| Cc1c(C(=O)N(Cc2ccccc2)Cc2cccnc2)cnn1-c1ccc(F)cc1 | -6% (inactive) |
| CC12CCC(C(=O)N(CCC#N)CCC#N)(CC1=O)C2(C)C (stereo not drawn) | -15.4% (inactive) |
| O=C1CC(N2CCN(C(c3ccccc3)c3ccccc3)CC2)C(=O)N1 (stereo not drawn) | -3.58% (inactive) |
| Cc1ccc(O)c(/C=N/NC(=O)COc2ccc3c(C)cc(=O)oc3c2)c1 | -1.41% (inactive) |
| Cc1cc(=O)[nH]c(SCc2ccc(Cl)cc2)n1 | 0.607% (inactive) |
| Cc1ccc(-c2nn(-c3ccccc3)cc2CN(Cc2ccccc2)C(=O)CCC(=O)O)o1 | -0.0578% (inactive) |
| Cc1ccc(CSCCNC(=O)CN(c2ccc(F)cc2)S(C)(=O)=O)cc1 | -8.45% (inactive) |
| CCOC(=O)C1CCN(S(=O)(=O)c2ccc3c(c2)N(C(C)=O)CCO3)CC1 | 6.7% (inactive) |
| NS(=O)(=O)c1ccc(CNC(=O)c2cnccn2)cc1 | 4.27% (inactive) |
| CCCCCCCCn1c2c(c(=N)c3c1CCC3)CCCC2 | 24.6% (inactive) |
| CCOC(=O)COc1ccc([N+](=O)[O-])cc1 | -3.89% (inactive) |
| O=C(Nc1ccc(C(=O)O)cc1)/C(=C\c1ccccc1)NC(=O)c1ccc(Br)cc1 | -0.97% (inactive) |
| CCOC(=O)c1cc2cc3ccccc3cc2oc1=O | -11.8% (inactive) |
| N#C/C(=C(\O)C(F)(F)F)c1nnc2n1CCCCC2 | -1.07% (inactive) |
| C/C(=N/NC(=O)CN1CCN(S(=O)(=O)c2ccc(Br)cc2)CC1)c1ccncc1 | 4.03% (inactive) |
| COc1cc(OC)cc(C(=O)N[C@H](C(=O)OCC(=O)NC(C)c2ccccc2)C(C)C)c1 (stereo partly drawn) | -3.17% (inactive) |
| COc1cc2c(C(=O)N(C)c3cc(Cl)ccc3OC)cn(C)c(=O)c2cc1OC | -4.19% (inactive) |
| CC1=C/C(=N\OS(=O)(=O)c2ccccc2)C=CC1=O | 91.4% (active) |
| CC(NC(=O)CCCC1CCCCC1)c1ccc(S(N)(=O)=O)cc1 (stereo not drawn) | 10.8% (inactive) |

| Structure (SMILES) | inhibition |
| --- | --- |
| COc1ccc(S(=O)(=O)N2CCCCCC2)cc1C(=O)N(C)Cc1cccc(OC)c1OC | -3.35% (inactive) |
| COC(=O)c1c(C(=O)OC)c(-c2cccc(C)c2)n2c1CS(=O)C2 (stereo not drawn) | 0.411% (inactive) |
| COc1ccc(S(=O)(=O)N2CCOC2CNC(=O)C(=O)NCc2ccc(F)cc2)cc1 (stereo not drawn) | 6.34% (inactive) |
| CC(=O)c1ccc(Oc2cc(C)nc(-n3nc(C)cc3C)n2)cc1 | 50.8% (active) |
| O=C(NC(Nc1nc2ccc([N+](=O)[O-])cc2s1)(C(F)(F)F)C(F)(F)F)c1ccccc1 | 77.1% (active) |
| COCCNC(=S)N1CCN(C)CC1 | 6.68% (inactive) |
| O=C(CNC(=O)c1ccccc1)Oc1ccc([N+](=O)[O-])cc1 | -1.21% (inactive) |
| Nc1ccc(-n2nncc2-c2ccco2)cc1 | 11.6% (inactive) |
| CCCCCCCCCCCCn1ccc(=N)cc1 | 87.5% (active) |
| CCCCCC(O)(CCN1CCCCC1)c1ccccc1 (stereo not drawn) | -2.94% (inactive) |
| CSCCC(NC(=O)COc1ccccc1)C(=O)OCCOc1ccc(Br)cc1 (stereo not drawn) | 5.25% (inactive) |
| Nc1nc(-c2sc3nc4c(cc3c2N)CCCC4)nc(N2CCOCC2)n1 | -1.17% (inactive) |
| CN1CCN(c2ccc(NC(=O)c3ccccc3)cc2)CC1 | -5.43% (inactive) |
| CC(C)(C)OC(=O)NC(Cc1ccccc1)C(=O)NC(CSC1CCCCO1)C(=O)NN (stereo not drawn) | 10.4% (inactive) |
| C=CCc1c(C)nc2cc(-c3ccccc3)[nH]n2c1=O | 2.64% (inactive) |
| O=C(NCc1ccccc1Cl)c1ccc2c(=O)n(CC3CCCO3)c(=S)[nH]c2c1 (stereo not drawn) | 9.1% (inactive) |
| COc1cc(CN2CCN(Cc3ccc(C)cc3)CC2)c([N+](=O)[O-])cc1OC | 1.71% (inactive) |
| O=C1C2CCCN2C(=O)N1CCCCN1CCN(c2cccc(C(F)(F)F)c2)CC1 (stereo not drawn) | -4.72% (inactive) |
